SARS PLpro yeast = SARS-CoV PLP inhibition in yeast; S. cerevisiae expressing SARS-CoV PLpro, growth rescue; Potency, µM (titrated, usually from 32.9 µM), inactives show top-dose activity, positive = growth rescue, most hits filed as activators; 330,000 compounds, 0.19% hits; note: 0% is about no effect; nearly all actives have a fitted effect of over 55% in size
Pf growth 48h = inhibits P. falciparum growth in the first generation, 48 h; AID 504832; Potency, µM (titrated, usually from 28.7 µM), inactives show at the highest dose activity change, negative = inhibition, hits mostly inhibitors; P. falciparum luciferase growth in erythrocytes, 48 h; 310,000 compounds, 5.9% hits; active = well fitted inhibition curve with a large enough effect; inconclusive = small, poorly fitted or top-dose-only effect, or another doubt; inactive = no such curve, though single readings can be large or run the other way; note: % is set by controls: 0 for no effect and ±100 for the full control effect
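First compound was added to culture medium, then infected red cells at 0.1% parasitemia and 2% hematocrit (final). After incubation at 37 C under 5% CO2, luciferase detection reagent was dispensed and light output recorded.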
NS1 inh = blocks influenza NS1 protein function | Potency, µM (top dose mostly 46.1 µM), without a hit: top-dose activity, positive = more growth | AID 2326 | 270,000 compounds, 0.4% hits; note: actives are rising curves; nearly all actives have a fitted effect of over 50% in size
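Compounds were scored for reversing the slow growth caused by influenza A NS1 in S. cerevisiae, measured by optical density at 600 nm. Assay medium contained 2% galactose at pH 6.0; NS1-free yeast of the same strain were the positive control.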
Pf growth 96h = inhibits malaria parasite growth, 96 h; P. falciparum luciferase reporter growth, 96 h; Potency, µM (series often up to 28.7 µM), inactives show at the top dose activity change, negative = inhibition, usual class: inhibitors; 320,000 compounds, 6.9% hits; active = well fitted inhibition curve with a large enough effect; inconclusive = small, poorly fitted or top-dose-only effect, or another doubt; inactive = no such curve, though single readings can be large or run the other way; note: % is set by controls: 0 for no effect and ±100 for the full control effect
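96 h incubation, 37 C, 5% CO2, of luciferase-reporter P. falciparum-infected RBCs (2% hematocrit, 0.05% parasitemia final) with test compounds; endpoint luminescence.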
* = called active by the depositor; i = inactive; ? = inconclusive; / = no result given; [ ] = remark or other dose. Only some compounds are listed: those with a hit (about 10% of all), similar ones and a draw of the others. Unless noted, calls come from the whole dose curve. Potency is the fitted concentration of half-maximal effect.

SMILES | SARS PLpro yeast | Pf growth 48h | NS1 inh | Pf growth 96h
COc1ccc(CCNC(N)=S)cc1OC | 9% | 21% | 9% | 10µM*
O=C(COc1ccc(Br)cc1Cl)NNC(=O)c1ccccc1 | 3% | 2% | / | -13%
CC(=O)N1CCOc2cc(S(=O)(=O)Nc3cccc(C(F)(F)F)c3)c(Cl)cc21 | -1% | 13µM* | / | ?
O=C(O)c1nnn(-c2cccc(C(F)(F)F)c2)c1-c1ccccc1 | 2% | 11% | -3% | ?
CCOc1ccc(NC(=S)NNc2ccnc3cc(Cl)ccc23)cc1 | -1% | ? | / | 2.1µM*
Cc1cccc(N2CCN(C(=O)COc3cc(=O)n(C)c4ccccc34)CC2)c1C | -5% | 12µM* | -52% | ?
CC(C)(C)n1nnnc1C(c1cccc(C#N)c1)N1CCCc2ccccc21 (stereo not drawn) | -6% | 9.3µM* | ? | 23%
CC(C)(Oc1ccc(Cl)cc1)C(=O)NCc1ccc(S(N)(=O)=O)cc1 | 0% | -5%[5.75 µM] | / | ?
O=C(OCC(=O)N1CCc2ccccc21)c1ccc([N+](=O)[O-])o1 | -8% | / | / | /
Cc1ccc(S(C)(=O)=O)cc1C(=O)Nc1cccc(S(=O)(=O)N2CCCCCC2)c1 | 3% | ? | / | ?
O=C1NC[C@@H](c2ccccc2)OC(=O)[C@@H](Cc2ccc(F)cc2)C/C=C\C[C@@H]1CC(=O)N(CCO)Cc1ccccc1 | -3% | / | / | /
Cc1cccn2c(/C=N/OCc3ccc(F)cc3)c(-c3ccc(Cl)cc3)nc12 | 6% | ? | -6% | 12µM*
COc1cc2c(cc1OC)[C@@H]1O[C@](c3ccsc3)(C2)Oc2cc(C)n(-c3ccccc3)c(=O)c21 | -1%[6.58 µM] | 2%[5.75 µM] | -1% | 1.5µM*
Cc1ccc(NC(=O)C2CC(=O)N(Cc3ccccc3)C2)cc1S(=O)(=O)N1CCCCCC1 (stereo not drawn) | 19% | ? | -5% | 12µM*
CCOC(=O)c1[nH]c2ccccc2c1NC(=O)c1ccc(S(=O)(=O)N(C)C)cc1 | ? | 10µM* | 10% | 10µM*
COCCN1C(=S)N[C@@H](c2ccccc2)C(C(=O)OC)=C1C | 10% | ? | -4% | 43%
CC(C)(C)C1CCC(=NNC(=O)CC(=O)NCc2ccccc2)CC1 (stereo not drawn) | -19% | 10% | -1% | 2.1µM*
O=C(Nc1ccccc1Cl)c1ccc(-c2ccccn2)s1 | -2% | 158% | -52% | 50%
CC1C/C(=N\NC(=S)NC(C)C)CC(C)(C)C1 (stereo not drawn) | 29% | / | -4% | 2.9µM*
CS(=O)(=O)c1ccc(Cl)c(NC(=O)CN2CCN(C(=O)c3cccs3)CC2)c1 | 1% | / | / | /
COc1cccc(N(C(=O)c2ccco2)C(C(=O)NC2CCCC2)c2ccc(N(C)C)cc2)c1 (stereo not drawn) | ? | 0% | -19% | 16%
COC(=O)c1ccc(-c2ccco2)n1Cc1nc(-c2ccc(OC)c(OC)c2)oc1C | -2% | 13µM* | 25% | /
Cc1nc(SCC(N)=O)[nH]c(=O)c1Cc1ccc(OC(C)C)cc1 | -2% | ? | 6% | 1.7µM*
O=[N+]([O-])c1ccccc1S(=O)(=O)Nc1ccc(-c2ccc3nncn3n2)cc1 | 6% | 6% | / | -26%
Cc1ccc(CN2C(=O)C(CC(C)C)Nc3ncnc(N4CCN(c5ccccn5)CC4)c32)cc1 (stereo not drawn) | 3% | 9.3µM* | / | ?
SMILES | SARS PLpro yeast | Pf growth 48h | NS1 inh | Pf growth 96h
C=CCn1c(SCC(=O)c2ccc(OC)cc2)nnc1-c1ccc2c(c1)OCO2 | 3% | -9% | -18% | ?
CCc1cc2c(NCC3CCCO3)nc(C)nc2s1 (stereo not drawn) | 5% | -13% | -5% | ?
Nc1cnccc1C(=O)O | 1% | 21% | / | 49%
O=C(Oc1ccc(Nc2ncnc3ccccc23)cc1)c1cccnc1 | -1% | 3% | 1% | 12µM*
c1ccc(OCCN2CCN(Cc3nc(-c4ccc5c(c4)OCO5)no3)CC2)cc1 | 0% | 36% | -3% | 15µM*
CC12CCC(C(=O)NCc3ccccc3Cl)(CC1=O)C2(C)C (stereo not drawn) | 1% | 3% | 2% | 0%
Fc1ccccc1/C=N/Nc1nc(-c2ccccn2)nc2ccccc12 | -2% | 2.3µM* | 6% | ?
COCCn1c(-c2ccco2)csc1=Nc1cccnc1 | -1% | ? | 6% | /
CC(C)CC(OC(=O)c1ccc(Cl)nc1)C(=O)NC1CCCC1 (stereo not drawn) | -17% | 11% | -5% | 35%
Cc1nc2cc(NC(=O)c3cccc(S(C)(=O)=O)c3)ccc2o1 | 10% | 12% | -5% | -10%
CCCc1ccc(C(=O)NC(=O)c2ccccc2O)cc1 | -7% | 0.066µM* | -83% | 0.37µM*
COc1ccc(CCN(C(=O)C(F)(F)F)C(C(=O)NC2CCCCC2)c2ccc(C)s2)cc1OC (stereo not drawn) | 0% | 4.1µM* | 4% | ?
COc1ccccc1OCC(=O)N/N=C/c1c(O)ccc2ccccc12 | ? | 2.6µM* | -18% | ?
CCC1CCCCN1C(=O)COC(=O)c1cc(C)nc2ccccc12 (stereo not drawn) | -2% | ? | / | ?
Cc1ccsc1CNC12CC3CC(CC(C3)C1)C2 | -2% | -16% | 2% | 0.83µM*
CCOC(=O)c1sc(NC(=O)CSc2nnc(C)s2)c(C(=O)OCC)c1C | 0% | 9.3µM* | -31% | ?
CCCOc1cccc(C(=O)NC(=S)Nc2cccc(NC(=O)c3ccccc3Cl)c2)c1 | -5% | 2% | ? | 2.9µM*
CC(Oc1ccccc1F)c1nnc(SCC(=O)N(c2ccccc2)C2CCS(=O)(=O)C2)o1 (stereo not drawn) | 1% | / | / | /
CN(Cc1ccccc1)c1nc2c(c(=O)n(C)c(=O)n2C)n1CCSc1ncccn1 | 1% | 10µM* | -4% | ?
C#CCOc1ccc(C2C3=C(CCCC3=O)N(CC(=O)O)C3=C2C(=O)CCC3)cc1Br | 1% | 21% | 1% | 14%
CCCn1ncc(CN2CCCC(C(=O)c3cccc(OC(C)C)c3)C2)c1C (stereo not drawn) | 3% | 13µM* | 4% | 12µM*
COc1ccc(N2CCN(CC(=O)NC(=O)NC(C)(C)C)CC2)cc1 | 0% | -15% | / | 38%
COc1cc(NC(=O)C(C)Oc2ccccc2)c(OC)cc1NC(=O)c1ccccc1 (stereo not drawn) | 2% | 10µM* | -40% | ?
C=CS(=O)(=O)N(Cc1ccc(Cl)c(Cl)c1)C[C@@H](O)CO | 7% | / | / | /
COc1ccc(/C=N/Nc2nc3ccccc3[nH]2)c(OC)c1OC | -2% | ? | 1% | 4.1µM*
CCCCc1ccc(NC(=S)N2CCN(C(=O)c3ccco3)CC2)cc1 | -8% | 21% | -33% | ?
COC(=O)c1ccccc1C(=O)N1CCOCCN(C(=O)c2ccccc2C(=O)OC)CCOCC1 | 19% | 9% | 2% | 23%
CCN(C(=O)c1cc2c(s1)-c1ccccc1OC2)c1cc(OC)ccc1OC | -16% | ? | 3% | 12µM*
O=C1NCCCC1C(=O)N1CCCCC1 (stereo not drawn) | -6% | 0% | / | 42%
